Assay results: PubChem BioAssay AID680 (PCMD, 2007)
The campaign covered roughly 62,000 compounds. About 120 (0.19%) were called active. No stated cut-off is given here; in the data, active means inhibition above about 20% (passing the limit was not always enough); inactive means the rest. Many of the other results were omitted from the sample, so actives are more common in it than they were.

target: Coagulation factor XI (Homo sapiens) (UniProt P03951); test: FXIa protease inhibitors in compound pools, primary screen, biochemical, 10-compound mixtures (AID 680); settings: purified FXIa, fluorogenic substrate, pooled mixtures; at 5 µM; stronger effect = higher value;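 further: each value is inhibition by a whole ten-compound pool holding the compound; 0% = enzyme with no mixture and 100% = wells lacking enzyme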
Sequence (P03951 19-387 limits assumed): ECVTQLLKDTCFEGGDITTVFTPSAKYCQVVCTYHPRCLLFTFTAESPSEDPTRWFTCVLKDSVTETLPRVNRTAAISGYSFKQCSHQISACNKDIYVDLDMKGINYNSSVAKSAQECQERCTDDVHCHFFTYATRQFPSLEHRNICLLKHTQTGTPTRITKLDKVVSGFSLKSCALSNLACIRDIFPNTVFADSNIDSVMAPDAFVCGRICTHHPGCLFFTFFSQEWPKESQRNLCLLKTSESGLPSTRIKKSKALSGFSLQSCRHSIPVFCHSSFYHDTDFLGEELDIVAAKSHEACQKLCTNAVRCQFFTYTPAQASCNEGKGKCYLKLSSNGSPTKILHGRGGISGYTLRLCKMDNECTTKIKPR
Sequence (P03951 388-625 limits assumed): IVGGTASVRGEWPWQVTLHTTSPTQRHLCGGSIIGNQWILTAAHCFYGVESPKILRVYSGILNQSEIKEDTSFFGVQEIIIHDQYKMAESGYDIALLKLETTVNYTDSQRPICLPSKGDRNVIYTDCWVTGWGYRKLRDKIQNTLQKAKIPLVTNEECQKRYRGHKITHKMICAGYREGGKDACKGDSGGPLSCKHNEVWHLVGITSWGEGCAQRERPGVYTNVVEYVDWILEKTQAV

inhibition, inactive:
COc1cccc(Nc2ncccc2C(=O)O)c1 5.89%
CS(=O)(=O)N1CCCC(C(=O)N2CCOCC2)C1 (configuration not stated) 6.58%
CCn1cc(C(=O)N2CCN(C3CCCCC3)CC2)c2cc(OC)c(OC)cc2c1=O 4.42%
COc1ccccc1-c1cc(C(=O)N2CCCCC2)no1 3.06%
CC1(C)Oc2ccc(C(=O)N3CCOCC3)cc2N(CC(=O)Nc2ccccc2)C1=O 7.31%
O=C(CSc1nc2c(cnn2-c2ccc(F)cc2)c(=O)[nH]1)N1CCCCCC1 2.05%
CCOC(=O)C(CC)Sc1ncnc2c1nnn2-c1ccc(F)cc1 (configuration not stated) 14%
O=C1CSC(c2cccc(F)c2)N1c1ccccc1F (configuration not stated) 1.83%
CC(C)(C)NC(=O)C(c1ccncc1)N(C(=O)CNC(=O)c1ccco1)c1ccc2c(c1)OCO2 (configuration not stated) 8.32%
O=C(Nc1cccc(-c2nnc(-c3ccccc3)o2)c1)C1CCCO1 (configuration not stated) -7.16%
CCOC(=O)c1cc2sccc2n1Cc1ccc(C#N)cc1 0.72%
CCc1ccccc1NC1c2ccccc2C(=O)N1c1cccnc1 (configuration not stated) -0.145%
O=C(OC(C(=O)NC1CCCC1)c1ccc(F)cc1)c1ccno1 (configuration not stated) 7.23%
O=C(Cn1nc(Cc2cccnc2)c2ccccc2c1=O)NCC1CCCO1 (configuration not stated) 1.16%
Fc1ccc(-c2nnc(CSc3nnc(-c4ccc5c(c4)OCO5)o3)o2)cc1 0.485%
CCOC(=O)C(C(=O)OCC)C(C#N)c1ccccc1 (configuration not stated) 3.99%
CSc1ccc(S(=O)(=O)NCc2ccc(Cl)cc2)cc1 7.5%
CCN1C(=O)/C(=C2\SC(N3CCCCC3)=NC2=O)c2ccccc21 -7.47%
CCc1c(C)nc2ncnn2c1N1CCC(C(=O)NCc2ccc3c(c2)OCO3)CC1 8.05%
Cc1cc(NS(=O)(=O)c2ccccc2)no1 7.83%
CCC(=NC1CC(C)(C)NC(C)(C)C1)C1=C(O)CC(C)(C)CC1=O -8.62%
CCc1ccccc1N(CC(=O)N1CCN(c2ccccc2F)CC1)S(C)(=O)=O 9.44%
O=C(Nc1ccn(Cc2ccc(F)cc2)n1)c1ccncc1 1.2%
CC(C)(C)n1c(=O)[nH]c2c(c1=O)CCC2 5.49%
COc1ccc(-c2n[nH]c(C)c2-c2ccc(OC)c(OC)c2)c(O)c1 5.75%
C[N+](C)(C)CCOP(=O)([O-])OC[C@H](O)CO 4.21%
CCC(CC)C(=O)Nc1cc(C(=O)OC)cc(C(=O)OC)c1 -1.44%
COc1ccc(NC(=O)c2c(SC)nsc2SC)cc1 4.24%
CCOC(=O)Cn1c(=O)oc2cc(S(=O)(=O)NCC3CCCO3)ccc21 (configuration not stated) 5.99%
C=C(C)COc1ccc(-c2n[nH]c(C)c2-c2ccccc2)c(O)c1 6.11%
CCOC(=O)Cn1c(N)c(C(=O)OC)sc1=S -0.995%
COc1ccc(CCNC(=O)CSc2nnc(CNC(=O)c3cccs3)o2)cc1OC 4.31%
N#Cc1nc(Cc2cccc3ccccc23)oc1NCc1ccc2c(c1)OCO2 3.7%
CCCc1[nH]nc2c1C(c1ccc(Br)s1)C(C#N)=C(N)O2 (configuration not stated) 7.01%
C=CCn1c(SCc2nnc(-c3ccccc3)o2)nnc1C(O)c1ccccc1 (configuration not stated) -17.4%
OCCCNC(c1ccccc1)c1ccc(O)cc1 (configuration not stated) 7.84%
CCC(=O)c1ccc(OCC(O)CN2C(=O)NC(C)(C)C2=O)cc1 (configuration not stated) 11.4%
CC(C)c1nnc(NC(=O)C2CCCN2S(=O)(=O)c2ccc(Cl)cc2)s1 (configuration not stated) 9.37%
O=C(NCc1ccc2c(c1)OCO2)c1cc2c(s1)CS(=O)(=O)C2 1.71%
O=C(CSc1nnc2scc(-c3ccc(F)cc3)n12)NCc1ccco1 2.54%
CCOC(=O)c1sc(/N=C/Nc2nc(C)c(C(=O)OCC)s2)nc1C 5.51%
Cc1cc(C(=O)N2CCN(c3ccccn3)CC2)c(C)o1 8.12%
O=C(Nc1ccccc1)N(Cc1cccnc1)Cc1ccco1 9.03%
COC(=O)CNS(=O)(=O)c1ccc(Cc2ccc(S(=O)(=O)NCC(=O)OC)cc2)cc1 13.4%
COc1cc(=O)[nH]c(=O)n1C(=O)Cc1ccccc1 2.34%
CCOC(=O)c1ccc(-n2c(C)nc3c(cnn3-c3ccccc3C)c2=O)cc1 -0.685%
CCC(=O)c1cc2c(cc1NC(=O)c1cccs1)OCCO2 1.74%
